The source made the active and inactive calls.
Key:
[1] = tested on: XIP peptide (Xip251-270) binding; assay: XIP fragment 251-270 binding compounds – biochemical, small-molecule microarray, fluorescence 635/667 nm, 0.1 µg/mL protein, primary screen (AID 1182); conditions: fluorescent protein binding, 635 nm, higher = more signal, called active from +8 up or from −8 down
XIP peptide (Xip251-270) = assay: compounds binding XIP fragment 251-270 – biochemical, small-molecule microarray, fluorescence 635/667 nm, 0.5 µg/mL protein, primary screen (AID 1183); conditions: fluorescence 635 nm, higher = more signal
[2] = blood-stage malaria parasite viability loss – strain 3D7, DAPI fluorescence, 100 nL, primary screen (AID 1184);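 note: parasites grown inside human red blood cells in medium with human serum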; conditions: P. falciparum 3D7 growth, 3 d, higher = more signal
[3] = target: Homeobox protein Hox-A13 (Mus musculus) (UniProt Q62424); assay: disruptors of Hoxa13 oligonucleotide interaction – biochemical, fluorescence polarization, labeled oligonucleotide, primary screen (AID 1185); conditions: Hoxa13:DNA binding, 15 min, higher = more signal, called active from +8 up or from −8 down
Chain of Homeobox protein Hox-A13 (Mus musculus) (Q62424 whole entry, looked up): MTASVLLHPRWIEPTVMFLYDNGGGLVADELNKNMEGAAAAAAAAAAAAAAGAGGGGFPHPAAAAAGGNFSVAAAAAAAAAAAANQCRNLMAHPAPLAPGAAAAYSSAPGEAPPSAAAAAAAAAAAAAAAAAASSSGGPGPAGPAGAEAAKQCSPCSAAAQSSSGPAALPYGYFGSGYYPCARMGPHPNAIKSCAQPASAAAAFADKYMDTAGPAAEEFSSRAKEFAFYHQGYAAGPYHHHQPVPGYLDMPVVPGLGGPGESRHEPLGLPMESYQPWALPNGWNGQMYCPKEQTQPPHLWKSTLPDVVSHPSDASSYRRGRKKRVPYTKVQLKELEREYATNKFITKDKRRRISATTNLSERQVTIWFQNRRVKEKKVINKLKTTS

Row | SMILES | composite z-score [1] | composite z-score (XIP peptide (Xip251-270)) | z-score [2] | z-score [3]
1 | O=C1CCCC2OC12C(O)CCc1ccccc1 (stereo unspecified) | -0.128 (inactive) | -0.213 | 0.307 | -0.663 (inactive)
2 | CC(C)(C)N1C(=O)[C@H]2[C@H]3[C@H](O)[C@H](O)CC(=NOCc4ccccc4)[C@@H]3CC[C@H]2C1=O | 0.691 (inactive) | 0.779 | 0.281 | 1.12 (inactive)
3 | COc1ccc(COC(=O)NN=C2C[C@@H](O)[C@@H](O)[C@@H]3[C@@H]4C(=O)N(Cc5ccc6c(c5)OCO6)C(=O)[C@@H]4CC[C@@H]23)cc1 | 0.361 (inactive) | -0.239 | 0.142 | 0.284 (inactive)
4 | O=C1[C@H]2[C@H]3[C@H](O)[C@H](O)CC(=NOCc4ccccc4)[C@H]3CC[C@H]2C(=O)N1C[C@@H]1CCCO1 | -0.344 (inactive) | 0.567 | 0.319 | -1.68 (inactive)
5 | O=C1[C@H]2[C@H]3[C@H](O)[C@H](O)CC(=NO[C@@H]4O[C@H](CO)[C@@H](O)[C@H](O)[C@H]4O)[C@@H]3CC[C@H]2C(=O)N1c1ccc(F)cc1F | 0.34 (inactive) | 0.225 | 0.531 | 0.036 (inactive)
6 | COc1ccc(O[C@H]2C=C[C@@H](c3ccccc3)O[C@@H]2COC(=O)CCC(C)=NO[C@H](C)c2cn([C@@H]3COC[C@H]3O)nn2)cc1 | 0.0628 (inactive) | 0.596 | -1.52 | -6.96 (inactive)
7 | COc1ccc(O[C@@H]2[C@H](O)CO[C@H]2C=CC#Cc2ccccc2)cc1 | -0.0908 (inactive) | 0.799 | -0.456 | -3.09 (inactive)
8 | CC(=O)OC[C@H]1O[C@@H](ON=C[C@@H](C)[C@H](OCc2ccccc2)C(C)C)[C@H](OC(C)=O)[C@@H](OC(C)=O)[C@@H]1OC(C)=O | -0.182 (inactive) | 0.0517 | 0.317 | -4.44 (inactive)
9 | CC(CCN1CCc2nc(-c3ccccc3)c(-c3ccccc3)cc2C1)=NO[C@@H](C)c1cn([C@H](CO)Cc2ccccc2)nn1 | -0.416 (inactive) | -0.346 | -0.17 | -4.81 (inactive)
10 | O=C1[C@H]2[C@H]3[C@H](O)[C@H](O)CC(=NOC[C@@H](O)COCc4ccco4)[C@H]3CC[C@H]2C(=O)N1c1cccc(Oc2ccccc2)c1 | 0.283 (inactive) | 0.638 | 0.499 | 0.338 (inactive)
11 | CC[C@@H](c1ccccc1)n1c(=O)n2n(c1=O)[C@H]1[C@H](O)[C@@H]3O[C@@H]3C(=NOCC(C)C)[C@H]1CC2 | -0.242 (inactive) | 0.68 | -0.265 | -2.28 (inactive)
12 | CC(C)=CCCC(C)=CCON=C1C[C@@H](O)[C@@H](O)[C@@H]2[C@@H]3C(=O)N(C[C@@H]4CCCO4)C(=O)[C@@H]3CC[C@@H]12 | 0.0561 (inactive) | 0.539 | 1.55 | 0.264 (inactive)
13 | O=C1[C@H]2[C@H]3[C@H](O)[C@H](O)CC(=NO[C@@H]4O[C@H](CO)[C@@H](O)[C@H](O)[C@H]4O)[C@H]3CC[C@H]2C(=O)N1C1CCCCC1 | 0.269 (inactive) | 0.653 | 0.418 | -4.7 (inactive)
14 | CC(CCC(=O)OC[C@H]1O[C@H](C#Cc2ccccc2)C=C[C@@H]1Oc1ccc(C)cc1)=NOC[C@@H](O)COCc1ccco1 | -0.729 (inactive) | -0.205 | 0.177 | -3.65 (inactive)
15 | COc1ccc(O[C@H]2C=C[C@@H](c3ccccc3)O[C@@H]2CON=C[C@@H](C)[C@H](OCc2ccccc2)C(C)C)cc1 | 0.0702 (inactive) | -0.126 | -0.118 | -0.538 (inactive)
16 | CCc1cc2c(nc1CC)CCN(CCC(C)=NO[C@@H](C)c1cc(-c3c(C)cc(C)cc3C)no1)C2 | -0.712 (inactive) | 0.325 | 0.319 | -2.85 (inactive)
17 | CCN1C(=O)[C@H]2[C@H]3[C@H](O)[C@H](O)CC(=NOCc4ccccc4)[C@H]3CC[C@H]2C1=O | -0.0513 (inactive) | 0.172 | 0.783 | -1.15 (inactive)
18 | C[C@@H]1C=CCC(=O)OC[C@H](C)C(=O)N[C@@H](C)C(=O)OC1 | 0.0195 (inactive) | -0.059 | -0.207 | 0.442 (inactive)
19 | Cc1cc(C)c(-c2cc([C@H](C)ON=C3[C@H]4CCn5c(=O)n(-c6ccccc6)c(=O)n5[C@H]4[C@H](O)[C@@H]4O[C@H]34)on2)c(C)c1 | 2.08 (inactive) | 0.0933 | 0.173 | -4.69 (inactive)

Reference: PubChem BioAssay
